From PubChem BioAssay AID777 (Sanford-Burnham Center for Chemical Genomics, 2007)
Screen size: about 96,000 compounds; about 19,000 (20%) were called active.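 Rule for the calls: active = blocking of liver enzyme CYP2C9 beyond about 50% at 5 µM (limit read from the data); inactive = the rest.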 Not all results are given here.

biological target: Cytochrome P450 2C9 (Homo sapiens) (UniProt P11712); assay: blockers of cytochrome P450 2C9 activity – biochemical, luminescence, ADME assay, primary screen (AID 777); conditions: CYP2C9 Supersomes, luciferin-H conversion, at 5 µM, hits give high values
Sequence (P11712 whole entry, looked up): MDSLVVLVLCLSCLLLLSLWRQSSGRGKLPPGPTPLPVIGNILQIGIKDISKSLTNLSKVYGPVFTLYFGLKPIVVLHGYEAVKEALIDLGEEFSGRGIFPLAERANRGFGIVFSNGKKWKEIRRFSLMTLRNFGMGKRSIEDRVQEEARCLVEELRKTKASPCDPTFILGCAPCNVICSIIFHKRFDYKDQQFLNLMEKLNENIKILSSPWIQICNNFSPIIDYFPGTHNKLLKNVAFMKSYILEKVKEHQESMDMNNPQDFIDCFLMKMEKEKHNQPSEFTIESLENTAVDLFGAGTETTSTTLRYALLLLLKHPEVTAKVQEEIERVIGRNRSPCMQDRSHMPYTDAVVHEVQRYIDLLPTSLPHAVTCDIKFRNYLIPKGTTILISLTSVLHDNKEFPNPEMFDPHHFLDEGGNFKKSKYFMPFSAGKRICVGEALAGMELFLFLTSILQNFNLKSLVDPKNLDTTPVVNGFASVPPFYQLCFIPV

inhibition, inactive:
O=c1c2ccccc2nc2n1C(CSCc1ccccc1)CS2 (centres undefined) 14.7%
CN1CCN(c2nc3c(c(=O)[nH]c(=O)n3C)n2Cc2cccc3ccccc23)CC1 1.6%
CC1C/C(=N/NC(=O)c2cccs2)CC(C)(C)C1 (centres undefined) 10.8%
CCOC(=O)c1c(NC(=O)c2cccs2)sc(C)c1C -7.6%
CCc1nnc(NC(=O)c2cccs2)s1 16.6%
CCOC(=O)CCC(=O)OCC(=O)NC(C)C1CC2CCC1C2 (centres undefined) 6%
C/C=C/C(=O)OCC(=O)Nc1ccc(F)cc1Cl 22.2%
O=S1(=O)CCN2C(=N1)SC1=C2CCN(Cc2ccccc2)C1 0.4%
CCOC(=O)N1CCN(c2c(NCCCN3CCCC(C)C3)c(=O)c2=O)CC1 (centres undefined) 18.1%
CS(=O)(=O)N(CC(=O)N1CCN(c2ccc(F)cc2)CC1)C1CCCCC1 21.6%
COc1ccc(-c2cc(C(=O)NCc3ccco3)no2)cc1OC -47%
CCN(CC)CCCNC(=O)CCc1ccccc1 1.4%
Cn1c(=O)n(C)c(=O)n(CC(=O)N2CCCCC2)c1=O -13.7%
Cc1ccc(C(=O)C[n+]2cc(-c3ccccc3)n3c2CCCCC3)cc1 -11.7%
Cc1[nH]n(-c2ccc([N+](=O)[O-])cc2)c(=O)c1C=NCCN1CCN(C(=O)c2ccccc2F)CC1 16.8%
OC(COc1cccc2ccccc12)CN1CCN(c2ccccn2)CC1 (centres undefined) 19.3%
COC(=O)CNC(c1ccccc1Cl)c1cc(Br)ccc1NC(=O)CCN1CCOCC1 (centres undefined) 7.3%
CS(=O)(=O)N1CCCC(C(=O)N2CCOCC2)C1 (centres undefined) -11.8%
COc1nc(-c2ccc(Cl)cc2)ccc1-c1noc(-c2cccs2)n1 23.2%
COc1ccc2occ(C(=O)c3ccc(N=C(C)N(C)C)cc3)c2c1 -17.7%
CCOc1ccc(S(=O)(=O)N2CCCCCC2)c2ccccc12 -48.8%
COCCNC(=S)c1ccc(OC)cc1 -13.3%
N/C(=N\OC(=O)CCc1ccccc1)c1ccc(Cl)cc1 8.3%
CCOc1ccc(-c2nnn(CC(=O)N3CCN(c4ccc(F)cc4)CC3)n2)cc1OCC -6.1%
CCCOc1ccc(Cn2c(O)cc(=O)[nH]c2=O)cc1 -7.9%
Cc1ccc(N)cc1-n1c(C)ccc1C -1.6%
COc1ccc(-c2nnc(SCC(=O)c3cccs3)o2)c(OC)c1 16.1%
C=CCn1c(CC(=O)Nc2cccc(OC)c2)nnc1SCC(=O)NC1CCCCC1 10%
Cc1cc(=O)[nH]c(SCC(=O)N2c3ccccc3CC2C)n1 (centres undefined) 8%
O=C(O)C1CC=C(Cl)CC1C(=O)NCc1ccccc1 (centres undefined) 13.8%
CC(C)OC(=O)c1sc2nc3c(cc2c1N)C(=O)CCC3 19.5%
Cc1ccccc1OC/C(O)=C(\C#N)c1nc2ccccc2[nH]1 45.5%
CCCCc1nccn1CCn1ccnc1CCCC -10.5%
O=C(CSc1nnc(Cn2cnc3ccccc32)o1)c1ccccc1 32.1%
CCOC(=O)N1CCN(Cc2nc(N)nc(Nc3ccc(C)cc3)n2)CC1 15.5%
O=C(/C=C/c1ccccc1)c1ccoc1 15.1%
Cc1cc(NC(=O)Nc2ccccc2)n(-c2ccccc2)n1 14.5%
COc1ccc(N(CCC#N)S(=O)(=O)c2ccc(Cl)cc2)cc1 19.8%
CC(c1ccccn1)N(CCN(C)C)C(=S)Nc1ccccc1F (centres undefined) -1.3%
CC(C)[C@H](NC(=O)Nc1ccc(S(N)(=O)=O)cc1)C(=O)O -7.3%
Cc1ccc(-c2c3c(=O)n(C)c(=O)n(C)c3cn2-c2ccccc2O)cc1 43.7%
CN1CCc2c(sc3c2c(NCc2ccco2)nc2nnnn23)C1 45.7%
COC(=O)CSc1snnc1-c1ccc(Cl)c(Cl)c1 6.6%
O=C(NCCOc1ccccc1)c1ccccc1 -2.4%
CN(C)c1cc[n+](Cc2ccccc2)cc1 2.2%
Cn1c(N)c(C(=O)COC(=O)C23CC4CC(CC(C4)C2)C3)c(=O)n(C)c1=O 29.6%
CC(C)Oc1ccc(C(=O)NC(C)(C)CO)cc1 15%
CCCNC(=O)Nc1ccccc1C(=O)Nc1ccc(OC)cc1 44.3%
Fc1ccc2nc(Nc3nc4c(s3)CCCC4)sc2c1 -10.4%
NC(=O)C1CCN(C(=O)c2ccc(-c3ccccc3)cc2)CC1 -10.3%
COc1ccc(C(C#N)Nc2ccc(C)cc2)cc1 (centres undefined) -0.6%
CC(=O)c1cnc(SCCN2C(=O)c3ccccc3C2=O)nc1C 13.5%
O=C(Nc1nnc(SCc2ccccc2)s1)c1ccco1 6.2%
Cc1cc(=O)[nH]c(SCc2cccc(F)c2)n1 23.7%
Cc1nc(CNS(=O)(=O)c2ccc(Oc3ccccc3)cc2)cs1 39.1%
O=P(O)(CP(=O)(c1ccccc1)c1ccccc1)c1ccccc1O -5.8%
c1ccc(-c2cn3cccnc3n2)cc1 -1.3%
CCOC(=O)Cc1csc(NC(NC(=O)OCC)(C(F)(F)F)C(F)(F)F)n1 22.3%
COc1cccc(C(=O)Nc2ccc(NC(=O)c3ccco3)cn2)c1 23.4%
Cc1ccccc1OC(=O)Cn1c(C(F)(F)F)nc2ccccc21 30.1%
COC(=O)c1ccc(NC(=O)CSc2nnc(Cc3cccn3C)n2-c2ccc(F)cc2)cc1 19.2%
CC(C)Oc1ccc(C2NC(=O)NC2=O)cc1 (centres undefined) -28.2%
COc1ccc(OCCCON2C(=O)c3ccccc3C2=O)cc1 7.6%
COc1ccccc1-n1cnc2cc(C(=O)NCC3CCCO3)ccc21 (centres undefined) -36.5%
O=C(Nc1ccccc1Cl)O/N=C(/c1ccccc1)c1ccccn1 22.2%
O=C(Nc1ccc2sc3ccccc3c(=O)c2c1)c1ccccc1Cl -9%
Cn1c(=O)[nH]c(=O)c2c1nc(N1CCCCCC1)n2CC(=O)c1ccccc1 7.5%
COc1cc(=O)[nH]c(=O)n1C(=O)Cc1ccccc1 11.7%
CCC(=O)N(Cc1ccccc1)c1ccccn1 -7.1%
CCOC(=O)c1cc(NC(=O)c2cccnc2)cc(C(=O)OCC)c1 37.8%
Cc1c(C(=O)CN2CCOCC2)[nH]c2ccccc12 -15.8%
O=C(Cc1ccc(F)cc1)NC1CCCC1 -37.8%
COC(=O)Nc1ncc(CN2C(=O)c3ccccc3C2=O)s1 -12%
COC(=O)[C@H](Cc1ccccc1)NC(=O)Nc1ccc(S(N)(=O)=O)cc1 1.6%
CC(C)c1cc(C(=O)O)on1 -15.7%
CC(=O)c1cnn(-c2cc(Oc3ccc(F)cc3)ncn2)c1C 42.5%
Cc1ccc(NC(=O)NCC(c2cccnc2)N2CCOCC2)cc1 (centres undefined) 2.5%
O=c1oc2c(CN3CCCCC3)c(O)ccc2c2c1CCCCC2 -13.6%
CC(=O)c1cccc(NC(=O)N2CCCC2C(=O)NCCC(C)C)c1 (centres undefined) 9.2%
O=S(=O)(c1ccc(Br)cc1)c1nc(-c2ccccc2)oc1NCc1cccnc1 17.3%
O=C(NCCc1ccccc1)c1ccc(OCCOc2ccccc2)cc1 -10.5%
O=C(CCN1C(=O)c2ccccc2C1=O)NCCN1CCOCC1 -18.8%

inhibition, active:
CCc1c(C)sc(NC(=O)c2cccs2)c1C(N)=O 83%
COc1ccccc1Oc1ccc(S(=O)(=O)Nc2cccnc2)cc1 84.9%
COC(=O)c1ccc(NC(=O)CN(c2ccc(C)cc2)S(=O)(=O)c2c(C)n[nH]c2C)cc1 91.4%
COC(=O)c1ccccc1NC(=O)C1CCN(S(=O)(=O)c2cc(OC)ccc2OC)CC1 92.2%
Clc1ccc(COn2c(-c3ccc(Cl)cc3Cl)nc3ncccc32)cc1 97.1%
COc1ccc(CCNC(=O)C2CCCN(Cc3nc(-c4cccc(Cl)c4)oc3C)C2)cc1OC (centres undefined) 58.8%
Cn1c(=O)c2c(nc(OCc3cccnc3)n2Cc2ccccc2)n(C)c1=O 52.4%
CC1(C)C2CCC1(C)C(OC(=O)CCn1ccnc1)C2 (centres undefined) 95.6%
O=C(CSc1nnnn1C1CCCC1)Nc1ccc2c(c1)OCCO2 62.4%
O=C(Cn1cncn1)N/N=C/c1c2ccccc2cc2ccccc12 63.7%
CS(=O)(=O)N(CC(=O)N1CCN(c2cccc(Cl)c2)CC1)c1ccccc1 54.7%
COc1ccc2[nH]c(=O)c(CN(Cc3nnnn3CCc3ccccc3)CC3CCCO3)cc2c1 (centres undefined) 68%
COc1cccc(-c2cc(C(=O)N/N=C/c3ccc(OC)c(COC(C)=O)c3)c3ccccc3n2)c1 84.3%
FC(F)Oc1ccccc1C1CC(c2ccc(Br)s2)Nc2ncnn21 (centres undefined) 91.4%
COc1ccc(N2CCN(CCNC(=O)c3nnc(Cc4c(F)cccc4Cl)o3)CC2)cc1 66.3%
CCOC(=O)C1=C(C)NC(C)=C(C(=O)OCC)C1c1ccccn1 94.2%
Cc1ccc(CCN2CC(C(=O)O)CC2=O)cc1 (centres undefined) 53.7%
COc1cc(-c2nn3c(-c4cccc(C)c4)nnc3s2)cc(OC)c1OC 74.1%
CC(=O)NC1CC2CCCC(C1)N2CC(=O)Nc1ccccc1 (centres undefined) 50.7%
CCCc1nc2ccccc2c(C(=O)OCc2nnc(-c3cc(OC)c(OC)c(OC)c3)o2)c1CC 67.5%
CCOc1cccc(-n2nnnc2-c2ccc(OC)cc2)c1 91.4%
COc1cc2c(cc1NC(=O)CN1CCN(S(=O)(=O)c3ccc(F)cc3)CC1)oc1ccccc12 78.7%
